Results from PubChem BioAssay AID1159580 (chemical genetic matrix, 2015).
About 2,000 (36%) of roughly 5,500 compounds were called active. Not shown: some 18% with an inconclusive outcome. Some of the results follow. A number with no mark means an inactive call. No stated cut-off is given here; in the data, active means normalized growth mostly below about 0.91 (no sharp cut-off); inconclusive means no clear call, values can overlap the other calls; inactive means mostly above about 0.92.

Assay: chemical genetic growth profiling, strain panel (AID 1159580);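 further: tested at 20 µM; growth read once vehicle control cultures reached saturation at 30 °C; 1 = growth at the plate median or of vehicle wells; lower values mean less growth of the strain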
Conditions: growth OD

**Q.** For `CCOC(=O)CCCCCCCCCCCCC1C=CCC1` (centres undefined), which normalized growth (S. cerevisiae deletion strains, locus YJR066W, strain TOR1, active compounds read low) is on record?
**A.** 0.902

**Q.** What about the normalized growth (S. cerevisiae deletion strains, locus YJR075W, strain HOC1, active compounds read low) of the same compound?
**A.** 0.062 (active)

**Q.** And the normalized growth (S. cerevisiae deletion strains, locus YKL009W, strain mrt4, active compounds read low)?
**A.** 0.729 (active)

**Q.** And the normalized growth (S. cerevisiae deletion strains, locus YKL068W, active compounds read low)?
**A.** 0.984

**Q.** What about the normalized growth (S. cerevisiae deletion strains, locus YKL085W, strain MDH1 (second series), active compounds read low) of the same compound?
**A.** 0.627 (active)

**Q.** What about the normalized growth (S. cerevisiae deletion strains, locus YKL085W, strain MDH1, active compounds read low) of the same compound?
**A.** 0.627 (active)

**Q.** And the normalized growth (S. cerevisiae deletion strains, locus YKL160W, strain elf1, active compounds read low)?
**A.** 1

**Q.** And the normalized growth (S. cerevisiae deletion strains, locus YKR001C, strain vps1, active compounds read low)?
**A.** 0.0645 (active)

**Q.** And the normalized growth (S. cerevisiae deletion strains, locus YKR026C, strain gcn3, active compounds read low)?
**A.** 0.975

**Q.** What about the normalized growth (S. cerevisiae deletion strains, locus YKR091W, strain srl3, active compounds read low) of the same compound?
**A.** 0.983

**Q.** And the normalized growth (S. cerevisiae deletion strains, locus YLL001W, strain dnm1, active compounds read low)?
**A.** 1

**Q.** And the normalized growth (S. cerevisiae deletion strains, locus YLL026W, active compounds read low)?
**A.** 0.961

**Q.** And the normalized growth (S. cerevisiae deletion strains, locus YLL041C, strain sdh2, active compounds read low)?
**A.** 0.992

**Q.** And the normalized growth (S. cerevisiae deletion strains, locus YLR027C, strain aat2, active compounds read low)?
**A.** 0.973

**Q.** And the normalized growth (S. cerevisiae deletion strains, locus YLR039C, strain RIC1, active compounds read low)?
**A.** 0.0918 (active)

**Q.** What about the normalized growth (S. cerevisiae deletion strains, locus YLR058C, strain SHM2, active compounds read low) of the same compound?
**A.** 0.0501 (active)

**Q.** And the normalized growth (S. cerevisiae deletion strains, locus YLR102C, strain apc9, active compounds read low)?
**A.** 0.0639 (active)

**Q.** What about the normalized growth (S. cerevisiae deletion strains, locus YLR113W, strain HOG1, active compounds read low) of the same compound?
**A.** 1.01

**Q.** What about the normalized growth (S. cerevisiae deletion strains, locus YLR221C, strain rsa3, active compounds read low) of the same compound?
**A.** 0.938

**Q.** What about the normalized growth (S. cerevisiae deletion strains, locus YLR258W, strain gsy2, active compounds read low) of the same compound?
**A.** 0.946

**Q.** And the normalized growth (S. cerevisiae deletion strains, locus YLR262C, strain YPT6 (second series), active compounds read low)?
**A.** 0.942

**Q.** And the normalized growth (S. cerevisiae deletion strains, locus YLR262C, strain YPT6, active compounds read low)?
**A.** 0.102 (active)

**Q.** And the normalized growth (S. cerevisiae deletion strains, locus YLR268W, strain sec22, active compounds read low)?
**A.** 0.0626 (active)

**Q.** And the normalized growth (S. cerevisiae deletion strains, locus YLR320W, strain mms22, active compounds read low)?
**A.** 0.808 (active)

**Q.** What about the normalized growth (S. cerevisiae deletion strains, locus YLR330W, strain CHS5, active compounds read low) of the same compound?
**A.** 0.0514 (active)

**Q.** And the normalized growth (S. cerevisiae deletion strains, locus YLR342W, strain FKS1 (second series), active compounds read low)?
**A.** 0.0786 (active)

**Q.** What about the normalized growth (S. cerevisiae deletion strains, locus YLR342W, strain FKS1, active compounds read low) of the same compound?
**A.** 0.954

**Q.** What about the normalized growth (S. cerevisiae deletion strains, locus YLR357W, strain rsc2, active compounds read low) of the same compound?
**A.** 1

**Q.** And the normalized growth (S. cerevisiae deletion strains, locus YLR370C, strain arc18, active compounds read low)?
**A.** 0.994

**Q.** And the normalized growth (S. cerevisiae deletion strains, locus YLR371W, strain rom2, active compounds read low)?
**A.** 0.0661 (active)

**Q.** And the normalized growth (S. cerevisiae deletion strains, locus YLR384C, strain iki3, active compounds read low)?
**A.** 0.965

**Q.** And the normalized growth (S. cerevisiae deletion strains, locus YLR418C, strain cdc73, active compounds read low)?
**A.** 0.0873 (active)

**Q.** What about the normalized growth (S. cerevisiae deletion strains, locus YML016C, strain PPZ1, active compounds read low) of the same compound?
**A.** 0.0464 (active)

**Q.** And the normalized growth (S. cerevisiae deletion strains, locus YML032C, strain rad52, active compounds read low)?
**A.** 0.0734 (active)

**Q.** What about the normalized growth (S. cerevisiae deletion strains, locus YML120C, strain ndi1, active compounds read low) of the same compound?
**A.** 0.994

**Q.** And the normalized growth (S. cerevisiae deletion strains, locus YML124C, strain tub3, active compounds read low)?
**A.** 0.063 (active)

**Q.** What about the normalized growth (S. cerevisiae deletion strains, locus YMR058W, strain fet3, active compounds read low) of the same compound?
**A.** 0.991

**Q.** What about the normalized growth (S. cerevisiae deletion strains, locus YMR078C, strain ctf18, active compounds read low) of the same compound?
**A.** 0.0817 (active)

**Q.** And the normalized growth (S. cerevisiae deletion strains, locus YMR125W, strain sto1, active compounds read low)?
**A.** 0.951

**Q.** What about the normalized growth (S. cerevisiae deletion strains, locus YMR129W, active compounds read low) of the same compound?
**A.** 0.993

**Q.** What about the normalized growth (S. cerevisiae deletion strains, locus YMR205C, strain PFK2, active compounds read low) of the same compound?
**A.** 0.864 (active)

**Q.** And the normalized growth (S. cerevisiae deletion strains, locus YMR223W, strain ubp8, active compounds read low)?
**A.** 0.0615 (active)

**Q.** And the normalized growth (S. cerevisiae deletion strains, locus YMR231W, strain pep5, active compounds read low)?
**A.** 0.971

**Q.** And the normalized growth (S. cerevisiae deletion strains, locus YMR307W, strain GAS1, active compounds read low)?
**A.** 0.12 (active)

**Q.** And the normalized growth (S. cerevisiae deletion strains, locus YNL067W, strain RPL9B, active compounds read low)?
**A.** 0.0497 (active)

**Q.** What about the normalized growth (S. cerevisiae deletion strains, locus YNL071W, strain lat1, active compounds read low) of the same compound?
**A.** 0.808 (active)

**Q.** And the normalized growth (S. cerevisiae deletion strains, locus YNL128W, strain TEP1, active compounds read low)?
**A.** 0.0632 (active)

**Q.** And the normalized growth (S. cerevisiae deletion strains, locus YNL153C, strain GIM3, active compounds read low)?
**A.** 0.0549 (active)

**Q.** And the normalized growth (S. cerevisiae deletion strains, locus YNL183C, strain NPR1, active compounds read low)?
**A.** 0.893

**Q.** What about the normalized growth (S. cerevisiae deletion strains, locus YNL209W, strain ssb2, active compounds read low) of the same compound?
**A.** 0.982

**Q.** And the normalized growth (S. cerevisiae deletion strains, locus YNL233W, strain BNI4, active compounds read low)?
**A.** 0.0592 (active)

**Q.** And the normalized growth (S. cerevisiae deletion strains, locus YNL248C, strain rpa49, active compounds read low)?
**A.** 1.01

**Q.** What about the normalized growth (S. cerevisiae deletion strains, locus YNL250W, strain rad50, active compounds read low) of the same compound?
**A.** 0.848 (active)

**Q.** And the normalized growth (S. cerevisiae deletion strains, locus YNL271C, strain bni1, active compounds read low)?
**A.** 0.146 (active)

**Q.** What about the normalized growth (S. cerevisiae deletion strains, locus YNL298W, strain CLA4, active compounds read low) of the same compound?
**A.** 0.0648 (active)

**Q.** What about the normalized growth (S. cerevisiae deletion strains, locus YNL307C, strain MCK1, active compounds read low) of the same compound?
**A.** 0.0657 (active)

**Q.** And the normalized growth (S. cerevisiae deletion strains, locus YNL322C, strain KRE1 (second series), active compounds read low)?
**A.** 0.998

**Q.** What about the normalized growth (S. cerevisiae deletion strains, locus YNL322C, strain KRE1, active compounds read low) of the same compound?
**A.** 0.047 (active)

**Q.** And the normalized growth (S. cerevisiae deletion strains, locus YNR049C, strain mso1, active compounds read low)?
**A.** 0.987

**Q.** And the normalized growth (S. cerevisiae deletion strains, locus YNR052C, strain pop2, active compounds read low)?
**A.** 0.0632 (active)

**Q.** What about the normalized growth (S. cerevisiae deletion strains, locus YOL006C, strain TOP1, active compounds read low) of the same compound?
**A.** 0.119 (active)

**Q.** What about the normalized growth (S. cerevisiae deletion strains, locus YOL012C, strain htz1) of the same compound?
**A.** 0.179 (active)

**Q.** And the normalized growth (S. cerevisiae deletion strains, locus YOL147C, strain pex11, active compounds read low)?
**A.** 0.0616 (active)

**Q.** And the normalized growth (S. cerevisiae deletion strains, locus YOR001W, strain rrp6, active compounds read low)?
**A.** 1

**Q.** And the normalized growth (S. cerevisiae deletion strains, locus YOR061W, strain CKA2, active compounds read low)?
**A.** 0.0461 (active)

**Q.** And the normalized growth (S. cerevisiae deletion strains, locus YOR069W, strain VPS5, active compounds read low)?
**A.** 0.0484 (active)

**Q.** And the normalized growth (S. cerevisiae deletion strains, locus YOR070C, strain gyp1, active compounds read low)?
**A.** 0.962

**Q.** What about the normalized growth (S. cerevisiae deletion strains, locus YOR080W, strain dia2, active compounds read low) of the same compound?
**A.** 0.99

**Q.** What about the normalized growth (S. cerevisiae deletion strains, locus YOR083W, strain WHI5, active compounds read low) of the same compound?
**A.** 1

**Q.** What about the normalized growth (S. cerevisiae deletion strains, locus YOR106W, strain vam3, active compounds read low) of the same compound?
**A.** 0.976

**Q.** What about the normalized growth (S. cerevisiae deletion strains, locus YOR136W, strain idh2, active compounds read low) of the same compound?
**A.** 0.0725 (active)

**Q.** And the normalized growth (S. cerevisiae deletion strains, locus YOR144C, strain elg1, active compounds read low)?
**A.** 0.0688 (active)

**Q.** What about the normalized growth (S. cerevisiae deletion strains, locus YOR184W, strain ser1, active compounds read low) of the same compound?
**A.** 0.0609 (active)

**Q.** What about the normalized growth (S. cerevisiae deletion strains, locus YOR231W, strain MKK1, active compounds read low) of the same compound?
**A.** 0.984

**Q.** What about the normalized growth (S. cerevisiae deletion strains, locus YOR265W, strain rbl2, active compounds read low) of the same compound?
**A.** 0.982

**Q.** What about the normalized growth (S. cerevisiae deletion strains, locus YOR270C, strain vph1, active compounds read low) of the same compound?
**A.** 1.01

**Q.** What about the normalized growth (S. cerevisiae deletion strains, locus YOR290C, strain snf2, active compounds read low) of the same compound?
**A.** 0.962

**Q.** And the normalized growth (S. cerevisiae deletion strains, locus YOR316C, strain cot1, active compounds read low)?
**A.** 0.0601 (active)

**Q.** And the normalized growth (S. cerevisiae deletion strains, locus YPL051W, strain arl3, active compounds read low)?
**A.** 0.989

**Q.** And the normalized growth (S. cerevisiae deletion strains, locus YPL078C, strain atp4, active compounds read low)?
**A.** 0.979

**Q.** What about the normalized growth (S. cerevisiae deletion strains, locus YPL106C, strain sse1, active compounds read low) of the same compound?
**A.** 1.12

**Q.** What about the normalized growth (S. cerevisiae deletion strains, locus YPL240C, strain hsp82, active compounds read low) of the same compound?
**A.** 0.988

**Q.** What about the normalized growth (S. cerevisiae deletion strains, locus YPL256C, strain CLN2, active compounds read low) of the same compound?
**A.** 1.03

**Q.** And the normalized growth (S. cerevisiae deletion strains, locus YPR119W, strain clb2, active compounds read low)?
**A.** 0.0692 (active)

**Q.** What about the normalized growth (S. cerevisiae deletion strains, locus YPR141C, strain kar3, active compounds read low) of the same compound?
**A.** 0.99

**Q.** And the normalized growth (S. cerevisiae deletion strains, locus YPR163C, strain tif3, active compounds read low)?
**A.** 0.0692 (active)

**Q.** And the normalized growth (S. cerevisiae deletion strains, locus YPR167C, strain met16, active compounds read low)?
**A.** 0.0627 (active)

**Q.** What about the normalized growth (S. cerevisiae deletion strains, strain wtn01, active compounds read low) of the same compound?
**A.** 0.0688 (active)

**Q.** What about the normalized growth (S. cerevisiae strains, strain wild type, active compounds read low) of the same compound?
**A.** 0.0499 (active)
